From PubChem BioAssay (NCATS)
Inconclusive results are not listed. Active and inactive are the calls of the source. Unless noted, the call rests on the fitted dose curve.

What was measured:
[1] = Cell Viability - BJ (AID 421); conditions: BJ fibroblast viability, qHTS;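 further: potency means the concentration at half of the fitted maximal effect; cells exposed to compound for 40 hours at 37 °C before readout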
In short: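 Quantitative HTS: ATP depletion in BJ cells after 40 hr compound exposure in complete culture medium, detected with CellTiter-Glo; AC50 from standard Hill fits.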

[2] = Cell Viability - Hek293 (AID 427;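 active means compounds whose dose-response curve shows a full or clear partial loss of cell viability, called from curve shape rather than a numeric limit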;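 further: potency means the concentration at half of the fitted maximal effect; cells exposed to compound for 40 hours at 37 °C before reading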); conditions: qHTS
In short: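 AC50 values derive from Hill-modelled concentration-response of ATP-based luminescence, normalized between DMSO-only and 100 uM tamoxifen controls. Cells were exposed in complete culture medium for 40 hr at 37 °C before detection.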

[3] = Cell Viability - HepG2 (AID 433); conditions: qHTS;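 further: potency means the concentration at half of the fitted maximal effect; potency for ATP loss meaning cytotoxicity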
In short: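 HepG2 hepatocellular carcinoma cells (1500/well) were treated with compounds for 40 h at 37 °C in complete medium; intracellular ATP was read by CellTiter-Glo luminescence. Data were normalized to DMSO and 100 uM tamoxifen, and AC50 came from Hill fits.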

[4] = Cell Viability - MRC5 (AID 434); conditions: MRC5 lung fibroblast viability, qHTS;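 further: potency means the concentration at half of the fitted maximal effect; potency reflects cytotoxicity seen as loss of intracellular ATP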
In short: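 MRC5 normal human lung fibroblasts, 1500 cells/well, exposed to compound for 40 hr at 37 C. Cellular ATP was read by CellTiter-Glo luminescence; data normalized to DMSO and 100 uM tamoxifen, with AC50 from Hill fits.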

[5] = biological target: Mitogen-activated protein kinase 10 (Mus musculus) (UniProt Q61831); assay: JNK3 AlphaScreen Assay (AID 530; active means well fitted curve in either direction with a large enough effect, not every such curve was filed as active;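 further: kinase came from lysate of stimulated human HepG2 cells; signal reports phosphorylation of biotinylated GST-cJun 1-79 at Ser73 with 10 µM ATP; on the % scale 0 is the no-effect control and ±100 the full control effect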); conditions: JNK3 lysate, c-Jun phosphorylation; series mostly up to 57.1 µM
In short: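 qHTS format: compounds tested as titrations against IL-1beta/TNF-alpha-activated HepG2 lysate JNK3 with biotin-GST-cJun substrate and 10 uM ATP at room temperature. Loss of anti-phospho-cJun AlphaScreen signal indicates inhibition.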

[6] = Cell Viability - N2a (AID 540; active means well fitted curve in the direction sought with a large enough effect; an effect the other way counts as inactive or inconclusive;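 further: plate controls were DMSO alone for no effect and tamoxifen control for full effect; nearly all actives have a fitted effect of over 45% in size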); conditions: N2a mouse neuroblastoma cell viability; activity change, negative = cytotoxicity: at 92.2 µM (top of the series)
In short: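 Mouse neuroblastoma N2a cells (1500/well) were preincubated 5 hr at 37 °C, then exposed to compounds for 40 hr at 37 °C in complete medium. Viability was read as intracellular ATP by CellTiter-Glo luminescence; AC50 from Hill fits.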

[7] = Cell Viability - NIH 3T3 (AID 541; active means well fitted curve in the direction sought with a large enough effect; an effect the other way counts as inactive or inconclusive;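 further: plate controls were DMSO alone for no effect and tamoxifen positive control for full effect; nearly all actives have a fitted effect of over 25% in size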); conditions: NIH 3T3 cell viability, qHTS; activity change, negative = cytotoxicity: at 92.2 µM (top of the series)
In short: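 NIH 3T3 mouse embryo fibroblasts (1000 cells/well) were plated in complete medium and treated with compound for 40 hr at 37 °C. Viability was read as intracellular ATP by CellTiter-Glo luminescence; AC50 values came from Hill-equation fits of concentration-response data.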

[8] = Cell Viability - HUV-EC-C (AID 542; active means well fitted curve in the direction sought with a large enough effect; an effect the other way counts as inactive or inconclusive; further: on the % scale 0 is the no-effect control and ±100 the full control effect; nearly all actives have a fitted effect of over 35% in size); conditions: HUV-EC-C endothelial cell viability, qHTS; series mostly up to 92.2 µM
In short: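 HUV-EC-C normal human vascular endothelial cells, 1000 cells/well, pre-incubated 5 hr at 37 °C, then exposed to compounds for 40 hr at 37 °C in complete medium. Viability measured as intracellular ATP by CellTiter-Glo luminescence; AC50 from Hill fits.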

[9] = Cell Viability - SK-N-SH (AID 435); conditions: SK-N-SH neuroblastoma cell viability qHTS;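 further: potency means the concentration at half of the fitted maximal effect; compound exposure lasted 40 h at 37 °C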
In short: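 SK-N-SH human neuroblastoma cells (1500/well) were exposed to compounds in complete medium for 40 h at 37 °C, and intracellular ATP was then measured by CellTiter-Glo luminescence. AC50 was taken from Hill fits, normalized to DMSO and 100 uM tamoxifen.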

CCCCC=O
inactive: Potency [1] > 92 µM | Potency [2] > 92 µM | Potency [3] > 92 µM | Potency [4] > 92 µM | outcome [5] | activity change, negative = cytotoxicity [6] 4.71% | Potency [7] | Potency [8]

NCCCCCCN
inactive: Potency [1] > 92 µM | Potency [2] > 92 µM | Potency [3] > 92 µM | Potency [4] > 92 µM | Potency [9] > 92 µM | outcome [5] | activity change, negative = cytotoxicity [6] -4.05% | Potency [7] | Potency [8]

O=C(O)c1ccccc1Cl
inactive: Potency [1] > 92 µM | Potency [2] > 92 µM | Potency [3] > 92 µM | Potency [9] > 92 µM | outcome [5] | activity change, negative = cytotoxicity [6] -6.85% | Potency [7] | Potency [8]

CC(C)Cc1nccs1
inactive: Potency [1] > 92 µM | Potency [2] > 92 µM | Potency [3] > 92 µM | Potency [4] > 92 µM | Potency [9] > 92 µM | outcome [5] | activity change, negative = cytotoxicity [6] 2.65% | Potency [7]

CCCCC(CC)CNCC(CC)CCCC (stereo not given)
inactive: Potency [1] > 92 µM | Potency [2] > 92 µM | Potency [4] > 92 µM | outcome [5] | activity change, negative = cytotoxicity [6] -7.79% | Potency [7] | Potency [8]

O=Cc1ccc(CO)o1
inactive: Potency [1] > 92 µM | Potency [2] > 92 µM | Potency [3] > 92 µM | Potency [4] > 92 µM | Potency [9] > 92 µM | outcome [5] | activity change, negative = cytotoxicity [6] 1.46% | Potency [8]

OC/C(Br)=C(\Br)CO
inactive: Potency [1] > 92 µM | Potency [2] > 92 µM | Potency [3] > 92 µM | Potency [9] > 92 µM | outcome [5] | activity change, negative = cytotoxicity [6] -4.76% | Potency [7] | Potency [8]

CC(O)CC(C)O (stereo not given)
inactive: Potency [1] > 92 µM | Potency [2] > 92 µM | Potency [3] > 92 µM | Potency [4] > 92 µM | Potency [9] > 92 µM | outcome [5] | activity change, negative = cytotoxicity [6] -8.39% | Potency [7] | Potency [8]

O=[N+]([O-])c1cc(C(F)(F)F)ccc1Cl
inactive: Potency [1] > 92 µM | Potency [2] > 92 µM | Potency [3] > 92 µM | Potency [4] > 92 µM | outcome [5] | activity change, negative = cytotoxicity [6] 4.62% | Potency [7] | Potency [8]

CN(C)c1cccc(O)c1
inactive: Potency [1] > 92 µM | Potency [2] > 92 µM | Potency [3] > 92 µM | Potency [4] > 92 µM | Potency [9] > 92 µM | outcome [5] | activity change, negative = cytotoxicity [6] -1.51% | Potency [7] | Potency [8]

Cc1ccccc1C(N)=O
inactive: Potency [1] > 92 µM | Potency [2] > 92 µM | Potency [4] > 92 µM | Potency [9] > 92 µM | outcome [5] | activity change, negative = cytotoxicity [6] -9.85% | Potency [7] | Potency [8]

CCC(C)(C)C
inactive: Potency [1] > 92 µM | Potency [2] > 92 µM | Potency [4] > 92 µM | Potency [9] > 92 µM | outcome [5] | activity change, negative = cytotoxicity [6] -21.6% | Potency [7] | Potency [8]

CCCCCNCCCCC
inactive: Potency [1] > 92 µM | Potency [2] > 92 µM | Potency [3] > 92 µM | Potency [4] > 92 µM | Potency [9] > 92 µM | outcome [5] | activity change, negative = cytotoxicity [6] 0.97% | Potency [7]

NC(=S)NNC(N)=S
inactive: Potency [1] > 92 µM | Potency [2] > 92 µM | Potency [3] > 92 µM | Potency [4] > 92 µM | Potency [9] > 92 µM | outcome [5] | activity change, negative = cytotoxicity [6] 4.33% | Potency [7] | Potency [8]

CC(C)CCOC(=O)/C=C/c1ccccc1
inactive: Potency [1] > 92 µM | Potency [2] > 92 µM | Potency [3] > 92 µM | Potency [4] > 92 µM | Potency [9] > 92 µM | outcome [5] | activity change, negative = cytotoxicity [6] 1.5% | Potency [7] | Potency [8]

Nc1cccc(O)c1
inactive: Potency [1] > 92 µM | Potency [2] > 92 µM | Potency [3] > 92 µM | Potency [4] > 92 µM | Potency [9] > 92 µM | outcome [5] | activity change, negative = cytotoxicity [6] 4.14% | Potency [7] | Potency [8]

C/C(C=O)=C/c1ccccc1
inactive: Potency [1] > 92 µM | Potency [2] > 92 µM | Potency [3] > 92 µM | Potency [4] > 92 µM | Potency [9] > 92 µM | outcome [5] | activity change, negative = cytotoxicity [6] -1.48% | Potency [7] | Potency [8]

CC(C)(O)CCC(C)(C)O
inactive: Potency [1] > 92 µM | Potency [2] > 92 µM | Potency [3] > 92 µM | Potency [4] > 92 µM | Potency [9] > 92 µM | outcome [5] | activity change, negative = cytotoxicity [6] 3.94% | Potency [7] | Potency [8]

O=C(O)c1cccc([N+](=O)[O-])c1
inactive: Potency [1] > 92 µM | Potency [2] > 92 µM | Potency [3] > 92 µM | Potency [4] > 92 µM | Potency [9] > 92 µM | outcome [5] | activity change, negative = cytotoxicity [6] -0.379% | Potency [7] | Potency [8]
